# UHRF1 binding: UHRF1 methylated DNA binding inhibitors, primary screen, counter-screen for MBD2 inhibitor project, biochemical, TR-FRET, human UHRF1, single concentration. E3 ubiquitin-protein ligase UHRF1 (Homo sapiens), Q96T88. UHRF1 binding to methylated oligo. inhibition, % at 4.4 µM. 370,000 tested, 0.75% active. AID 687016, 2013; in the data active means inhibition above about 21%;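 further: UHRF1 SRA domain binding a hemimethylated CpG hairpin DNA probe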
# MBD2 inh: inhibitors of MBD2 binding to methylated DNA, primary screen, biochemical, TR-FRET, DNA-binding domain, human. MBD2 binding to methylated oligonucleotide. 370,000 tested, 0.31% active. inhibition, % at 4.4 µM. AID 686964, 2013; in the data active means inhibition above about 13%
# M18AAP inhibitor: PfM18AAP inhibitors, malaria aminopeptidase, primary screen, biochemical, QFRET, recombinant enzyme; M18 aspartyl aminopeptidase (Plasmodium falciparum 3D7); H-Glu-NHMec fluorogenic cleavage; inhibition, % at 7.35 µM; 290,000 tested, 1.2% active; AID 1822, 2009;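 active means inhibition above the campaign mean inhibition over all tested compounds plus 3 SD, cut at about 28% in these data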
# PfG6PD inh: PfG6PD enzyme inhibitors, primary screen, biochemical, fluorescence intensity, uHTS; glucose-6-phosphate dehydrogenase-6-phosphogluconolactonase (Plasmodium falciparum 3D7); PfGluPho enzyme, NADPH resazurin-diaphorase fluorescence; inhibition, % at 20 µM; 350,000 tested, 0.78% active; AID 504690, 2011;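 active means inhibition reaching at least a set limit at 20 µM in the primary screen, cut at about 59% in these data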
# PRMT1 FP inh: PRMT1 methyltransferase inhibitors, primary screen, biochemical, fluorescence polarization. recombinant PRMT1, activity-based probe fluorescence polarization. Protein arginine N-methyltransferase 1 (Homo sapiens), Q99873. inhibition, % at 2.79 µM. 370,000 tested, 1.3% active;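 active means inhibition above about 21% made by adding two undisclosed values, limit read from the data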
# Target sequence (Q99873 whole entry, looked up): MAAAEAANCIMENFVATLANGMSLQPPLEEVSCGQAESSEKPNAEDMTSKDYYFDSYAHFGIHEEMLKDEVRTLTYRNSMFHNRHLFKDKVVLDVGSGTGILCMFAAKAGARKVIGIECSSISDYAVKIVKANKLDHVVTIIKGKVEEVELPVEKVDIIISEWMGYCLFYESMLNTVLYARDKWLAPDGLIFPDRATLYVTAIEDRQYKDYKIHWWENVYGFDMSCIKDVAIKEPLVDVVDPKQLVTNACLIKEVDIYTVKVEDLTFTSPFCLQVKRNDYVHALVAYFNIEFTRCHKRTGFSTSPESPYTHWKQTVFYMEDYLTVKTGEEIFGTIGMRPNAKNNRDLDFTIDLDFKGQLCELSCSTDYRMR
# PRMT1 inh conf: PRMT1 methyltransferase inhibitors, confirmation, biochemical, fluorescence polarization, triplicate. 3,300 tested, 42% active. recombinant His-PRMT1, activity-based probe fluorescence polarization. shares compounds with PRMT1 FP inh. inhibition, % at 2.79 µM;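 active means mean inhibition across replicates above the hit cutoff derived for the earlier primary screen, cut at about 22% in these data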
# Hits are given with their value; – = inactive; · = no result shown. An excerpt weighted towards active compounds, which were near 3.3% of everything screened.
SMILES,UHRF1 binding,MBD2 inh,M18AAP inhibitor,PfG6PD inh,PRMT1 FP inh,PRMT1 inh conf
COc1cc2c(cc1OC)C(c1ccccc1)N(C(=O)CCl)CC2 (stereo not drawn),–,–,–,–,–,·
C[C@@H]1CNCCN1c1ccc(N2CCN(Cc3ccccc3)[C@@H](C)C2)c(C#N)c1,–,–,·,·,–,·
COc1ccc(CC2(CO)CCN(CC3=Cc4cc(Cl)ccc4OC3)CC2)cc1,–,–,–,–,–,·
COc1c2ccoc2cc2oc(C)cc(=O)c12,–,–,·,–,–,·
CCOC(=O)c1c(NS(=O)(=O)c2ccc(Br)cc2)sc2c1CCC2,–,–,–,–,26.6,–
CCC(=O)Nc1ccc(C(=O)NNC(=O)c2cc(OC)c(OC)c(OC)c2)cc1,–,–,–,–,–,·
COc1cccc2c(SCC(=O)N/N=C/c3ccc(O)cc3O)cc(C)nc12,–,–,–,–,46,–
CC(=O)C1=C(S(=O)(=O)c2ccc(C)cc2)CS(=O)(=O)C1,–,–,–,–,75.6,89.2
Cc1ccc(-c2cc(C(=O)Nc3nccs3)c3ccccc3n2)c(C)c1,–,–,–,–,–,·
CCOC(OCC)P(=O)(CNC(c1ccccc1)(c1ccccc1)c1ccccc1)OCC (stereo not drawn),–,–,·,·,–,·
O=C(COC(=O)c1cc(Br)ccc1O)Nc1cc(S(=O)(=O)N2CCCC2)ccc1Cl,–,–,–,–,45,22
O=C(/C=C/c1ccco1)Nc1cccc(C(=O)Nc2ccccc2C(=O)O)c1,36.6,–,–,–,25.9,46.0
CC(=O)CC[C@@H]1CC[C@]2(CCCN(C(=O)c3ccno3)C2)O1,–,–,·,·,–,·
N#Cc1c(-c2cccc(Br)c2)cc(-c2ccco2)[nH]c1=O,–,–,–,–,33,–
CC12CCC(=O)N1C(C(=O)NNC(=O)c1ccc(Br)cc1)CS2 (stereo not drawn),–,–,·,–,–,·
CCC(CC)C(=O)Nc1cccc(C(=O)Nc2nccs2)c1,–,–,–,–,–,·
COc1ccc(N2C(=O)CC(NCc3ccncc3)C2=O)cc1 (stereo not drawn),–,–,–,–,–,·
CCCCCCCC(=O)C(C)C(=O)N(C)[C@H](Cc1ccc(OC)cc1)C(=O)N(C)[C@H](C(N)=O)C(C)C (stereo partly drawn),–,–,·,–,–,·
O=C1CCC(C(=O)Nc2cccc(S(=O)(=O)Nc3ccccc3F)c2)=NN1,–,–,·,92.2,31.3,–
CCOC(=O)C(=C1Nc2ccccc2N1)n1c(-c2cnccn2)nc2ccccc21,–,–,·,·,–,·
CCn1c(SCC(=O)Nc2ccc(-c3nc4ccc(C)cc4s3)cc2)nnc1-c1ccccc1,·,·,–,·,·,·
CCNc1ccccc(-c2ccc3ccccc3n2)c1=O,–,–,–,–,–,·
O=C1C=C(C2CCCCC2)C(=O)c2ccccc21,–,–,·,–,31,–
CCc1cc2c(=O)n(Cc3ccco3)c(SCc3c(C)noc3C)nc2s1,–,–,–,–,53,–
O=C(O)CC(SCC(=O)Nc1ccccc1)C(=O)O (stereo not drawn),–,–,–,–,–,·
SMILES,UHRF1 binding,MBD2 inh,M18AAP inhibitor,PfG6PD inh,PRMT1 FP inh,PRMT1 inh conf
Cc1ccc(-c2cc3nc(-c4ccccc4)cc(N4CCC5(CC4)OCCO5)n3n2)cc1,–,–,–,–,–,·
Cc1c(N2C(=O)/C(=C\C3CC=CCC3)SC2=S)c(=O)n(-c2ccccc2)n1C (stereo not drawn),–,–,–,–,43.0,25.4
O=C(NCC1COc2ccccc2O1)c1ccc(NC(=O)C(Cl)Cl)cc1 (stereo not drawn),–,–,·,·,–,·
CC(=O)Nc1ccc(S(=O)(=O)NCCSCc2ccco2)cc1,–,–,–,–,27.8,61.4
CCCC(=O)N1CCC[C@]2(CC[C@H](CCC(=O)OCC)O2)C1,–,–,·,·,–,·
CCS(=O)(=O)c1ncc(Cl)c(C(=O)Nc2ccc(S(=O)(=O)N3CCC(C)CC3)cc2)n1,–,–,–,–,31.2,–
Cc1[nH]c(=S)c(C#N)c(-c2ccccc2)c1C(=O)Nc1ccccc1,–,–,28,–,36,–
CSCCC(c1nc2ccccc2[nH]1)n1c(=O)c(-c2ccco2)nc2ccccc21 (stereo not drawn),–,–,·,·,45,–
COc1ccc(N2CCN(C(=O)CCN3C(=S)NC(C)(C)CC3C)CC2)cc1 (stereo not drawn),–,–,–,–,–,·
O=C(CC1C(=O)NCCN1C/C=C/c1ccccc1)NCCc1cnccn1 (stereo not drawn),–,–,–,–,–,·
COc1ccc(C2c3ccsc3CCN2C(=O)C(C)(C)C)cc1 (stereo not drawn),–,–,–,–,–,·
Cc1ccc(C2CC2c2n[nH]c(=S)n2-c2ccc(Cl)cc2)cc1 (stereo not drawn),–,–,–,–,26.7,–
Cc1ccc(NP(=O)(Nc2ccc(C)cc2)Nc2ccc(C)cc2)cc1,–,–,–,–,–,·
C=CCn1c(SC(F)F)nc2scc(-c3ccco3)c2c1=O,–,–,–,–,63.7,–
CCc1ccc(-c2nc(SCC(=O)NC3CC3)n[nH]2)cc1,–,–,·,–,–,·
CCN(C(=O)CN1CCCCCC1)c1c(N)n(Cc2ccccc2)c(=O)[nH]c1=O,–,–,·,–,–,·
N#Cc1[nH]nc2nc[nH]c(=O)c12,–,–,·,·,–,·
CCn1nc([N+](=O)[O-])c(C(C#N)c2nc3cc(C(F)(F)F)ccc3s2)c(Cl)c1=O (stereo not drawn),–,–,–,–,28,31
CCOc1ccc(Cl)cc1-c1cc(C(=O)NCc2ccccc2)[nH]n1,–,–,·,·,–,·
C[C@@H]1CNC(=O)c2c(C(=O)N(C)Cc3ccccc3)ncn21,–,–,·,·,–,·
O=C(O)CC(SCC(=O)Nc1ccc(S(=O)(=O)N2CCCC2)cc1)C(=O)O (stereo not drawn),–,–,–,–,45,39
CC(=O)C(=Nc1ccc(Cl)cc1Cl)NNc1cccc(Cl)c1,–,–,–,–,61,–
Cc1ccc(CNC(=O)O[C@H]2CC[C@@]34CCCN3C(=O)CCC[C@H]4[C@H]2C)o1,–,–,·,·,–,·
Cc1ccc2c(c1)[C@H]1[C@H](CO2)[C@H](c2ccccc2)[C@]2(C)C(=O)N(Cc3ccc(F)cc3)CC(=O)N12,–,–,·,–,38,–
Cc1ccccc1N1C(=O)CC(Sc2nnc(-c3ccccc3)o2)C1=O (stereo not drawn),–,–,–,–,83,68
CCOC(=O)C1=CCN(S(=O)(=O)c2ccccc2Cl)C1c1cccc(Cl)c1 (stereo not drawn),–,–,·,·,–,·
COc1cc2c(cc1OC)C(c1ccccc1O)N(C1CC(=O)N(c3ccccc3)C1=O)CC2 (stereo not drawn),–,–,–,–,83,–
CCC(C)(C)C(=O)N1CCc2cc(S(=O)(=O)N(C)Cc3ccco3)ccc21,–,–,·,·,–,·

# Bioassay records deposited in PubChem by several laboratories.
